Many of the other results were omitted from the sample, so hits are more common in it than they were.
TbREL1 primary = TbREL1 inhibition, primary screen; TbREL1 RNA ligation, FRET fluorescence; 0.49% of 89,000 active; P86926; inhibition, % at 9.66 µM;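 active = inhibition above the mean inhibition across all screened compounds plus 3 SD, cut at about 11% in these data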;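 also: 0% = plate median of test wells and 100% = NSC42067 control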
Target sequence (P86926 whole entry, looked up): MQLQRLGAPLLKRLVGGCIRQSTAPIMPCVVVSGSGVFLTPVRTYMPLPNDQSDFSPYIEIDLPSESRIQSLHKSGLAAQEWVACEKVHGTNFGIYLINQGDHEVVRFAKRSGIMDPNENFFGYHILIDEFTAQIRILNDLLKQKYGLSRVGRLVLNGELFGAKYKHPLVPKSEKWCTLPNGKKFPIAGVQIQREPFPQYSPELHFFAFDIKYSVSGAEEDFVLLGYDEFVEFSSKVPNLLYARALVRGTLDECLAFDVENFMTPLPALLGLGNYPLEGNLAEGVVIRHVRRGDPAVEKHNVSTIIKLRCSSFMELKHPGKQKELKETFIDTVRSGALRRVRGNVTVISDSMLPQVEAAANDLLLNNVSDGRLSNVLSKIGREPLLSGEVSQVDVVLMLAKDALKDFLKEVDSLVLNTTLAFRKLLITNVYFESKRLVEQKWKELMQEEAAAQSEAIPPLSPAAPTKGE
* = called active by the depositor.

SMILES	TbREL1 primary
Cc1nc(N2CCN(C(=O)C3CC3)CC2)c2c3c(sc2n1)CC(C)CC3 (stereo not given)	1.6
CC(=O)c1ccc(NC(=O)CSc2ccc(-c3ccco3)nn2)cc1	-2.1
CC(C)(C)OC(=O)N1CCC(N[C@@H](Cc2c[nH]c3ccccc23)C(=O)NCCc2c[nH]c3ccccc23)(C(=O)NC2CCCCC2)CC1	2.7
O=C(O)c1ccccc1-c1ccccc1C(=O)Nc1cccc(Br)c1	11.1*
Cc1cc(-c2n[nH]c(=S)n2N=Cc2ccc(-c3ccccc3)cc2)n[nH]1	-9.1
C#CCOCCOCCOCCNc1nc(N2CCN(C(=O)[C@H](CCC(=O)O)n3cc(C(N)Cc4ccc(O)cc4)nn3)CC2)nc(N2CCN(C(=O)[C@H](CCC(=O)O)n3cc(C(N)Cc4ccc(O)cc4)nn3)CC2)n1 (stereo not given in full)	3.2
CC(C)[C@@H]1OC(=O)[C@@H]2CCCN2C(=O)[C@H](C)OC(=O)[C@H](C)[C@@H](C(C)C)NC(=O)[C@@H]2CCCN2C(=O)[C@H]([C@H](C)Cc2ccccc2)NC(=O)[C@@H]2CCCN2C(=O)[C@@H](C(C)C)N(C)C1=O	-0.4
COc1ccc(CCNC(=O)C2CCCN(Cc3nc(-c4ccccc4C)oc3C)C2)cc1OC (stereo not given)	-0.6
COCCN(C(=O)COC(=O)c1cc2c(s1)CCC2)c1c(N)n(Cc2ccccc2)c(=O)[nH]c1=O	26.8*
COC(=O)[C@H](Cc1ccc(O)cc1)NC(=O)Cn1ccc(NC(=O)OCc2ccccc2)nc1=O	-0.4
COc1ccc(-n2nnc3c(=O)n(CC(=O)N4CCCC4)cnc32)cc1	2.5
O=C1NC(=NCc2ccccc2)S/C1=C\c1ccccc1	-0.3
C[C@@H]1COc2cc(Br)ccc2S(=O)(=O)N1Cc1cn(CCC2OCCO2)nn1	-0.4
NC(=O)[C@@H]1CC2(CC(c3cccc(NC(=O)CC(c4ccccc4)c4ccccc4)c3)=NO2)CN1C(=O)c1ccc(Cl)cc1 (stereo not given in full)	0.5
COC(=O)[C@]12C[C@H](CC(=O)NCc3cccc4ccccc34)C(=O)N(CCc3ccc(OC)c(OC)c3)C1=C[C@H](C(C)C)O[C@@H]2C1CC1	-0.4
COc1ccc(OCC(O)Cn2c(=N)n(Cc3ccccc3)c3ccccc32)cc1 (stereo not given)	9.9
CC(C)C[C@@H]1CN=C(N)N1C[C@@H]1CCCN1C[C@@H](C(C)C)N1C[C@@H](Cc2ccccc2)N(CCCC2CCCC2)C1=N	12.6*
Cc1ccc(S(=O)(=O)NCC(=O)N2CCN(c3ccccn3)CC2)s1	-0.4
COc1ccc(-c2nnc(SCC(=O)N/N=C\C=C/c3ccco3)n2-c2ccc(C)cc2)cc1	-5.4
Cc1ccc(N2C(=O)c3ccc(N)cc3C2=O)cc1C	4.6
Brc1ccc(COc2cccc3cccnc23)cc1	4.1
COCCN(C(=O)COC(=O)c1cnc(C)cn1)c1c(N)n(Cc2ccccc2)c(=O)[nH]c1=O	1.4
CNc1nc(N)c([N+](=O)[O-])c(Nc2cccc(OC)c2)n1	3.0
COc1cccc(NC(=O)CSc2cccc[n+]2[O-])c1	2.0
COC(=O)C1CCCN(C(=O)C(Cc2ccc3c(c2)OCO3)NC(C)=O)C1 (stereo not given)	0.3
SMILES	TbREL1 primary
C=CC[C@@H](Cc1ccc(F)cc1)C(=O)OC[C@@H]1CCCN1C(=O)[C@H](CC=C)CC(=O)N[C@H](CO)Cc1ccccc1	22.6*
CCCC1CCC2(CC1)CCC2OC(=O)Nc1c(OC)cccc1OC (stereo not given)	5.9
CC(C)(C)c1csc(NC(=O)Cn2c(=O)oc3ccccc32)n1	5.6
O=C(O)CC(C(=O)O)N1C(=O)/C(=C/c2ccc(-c3nc4ccccc4s3)o2)SC1=S (stereo not given)	84.0*
COc1ccc(C(=O)OCC(=O)NC23CC4CC(CC(C4)C2)C3)c(OC)c1OC	3.6
Fc1ccc(-c2csc(N3CCOCC3)n2)cc1	-2.7
C#CCOCCOCCOCCNc1nc(N2CCN(C(=O)[C@H](Cc3ccc(O)cc3)n3cc([C@@H](N)CC(C)C)nn3)CC2)nc(N2CCN(C(=O)[C@H](Cc3cc4ccccc4[nH]3)n3cc([C@@H](N)CC(C)C)nn3)CC2)n1	3.2
CN(C)c1ccc(-c2nc3ncc(Cl)cc3[nH]2)cc1	-2.2
O=C1CC(N2CCN(S(=O)(=O)c3ccccc3)CC2)C(=O)N1c1ccccc1 (stereo not given)	1.7
CCOC(=O)Cn1c(=NC(=O)CC)sc2c(C)cc(C)cc21	-1.5
COc1ccccc1NC(=O)c1cccs1	2.2
COCCNCCOCCOc1ccc(Cl)c(C)c1	5.6
O=C(Cc1ccccc1F)Nc1nnc(-c2cccnc2)s1	2.9
CC(=O)Oc1cc(C(=O)OCC(=O)NC23CC4CC(CC(C4)C2)C3)cc(OC(C)=O)c1OC(C)=O	12.3*
CC1CC(C)CN(CCCNS(=O)(=O)c2cc3c(cc2Br)CCN3C(=O)C2CC2)C1 (stereo not given)	1.8
S=C(Nc1cccc(Cl)c1)OCCN1CCCC12CCC(c1ccccc1)CC2 (stereo not given)	-4.3
Cc1ccc(CNCCC2=CCCCC2)cc1	11.1*
Cc1ccc(-c2nc(C3CCCN(S(=O)(=O)c4ccc(C)c(C)c4)C3)no2)cc1 (stereo not given)	-2.2
CC(C)c1cc(C(=O)NCc2ccco2)no1	0.3
O=C(NCc1ccccc1CN1CCCC1)C1CCN(C(=O)c2ccc(Cl)cc2)CC1	1.6
CCCC1CCC2(CC1)CCC2OC(=O)Nc1cccc(Cl)c1 (stereo not given)	3.3
O=C(NN1C(=O)/C(=C/C=C/c2ccco2)SC1=S)c1ccccc1O	86.0*
O=C(Oc1coc(CSc2ncccn2)cc1=O)c1ccc([N+](=O)[O-])cc1	-0.7
CN1CCN(C(=S)Nc2ccc([N+](=O)[O-])cc2)CC1	-1.5
C[C@H]1[C@@H](NC(=O)c2ccc(Cl)cc2)CC[C@@]23CCCN2C(=O)CCC[C@@H]13	-1.7
SMILES	TbREL1 primary
O=C1c2sc3nc4n(c(=O)c3c2CCC1Br)CCCCC4 (stereo not given)	16.1*
CC1CCN(C2CCN(S(=O)(=O)c3ccc(F)cc3)CC2)CC1	7.3
OCCNCCOCCOc1ccccc1-c1ccccc1	3.0
C#CCOCCOCCOCCNc1nc(N2CCN(C(=O)[C@H]([C@@H](C)CC)n3cc([C@@H](N)CO)nn3)CC2)nc(N2CCN(C(=O)[C@H](CCCCN)n3cc([C@@H](N)CO)nn3)CC2)n1	4.6
COC(=O)[C@]12C[C@H](CC(=O)N3CCN(C(=O)C4CC4)CC3)C(=O)N(Cc3cccc4ccccc34)C1=C[C@H](COCc1ccccc1)O[C@@H]2C	-5.4
O=C(CSc1nc2ccccc2nc1N1CCCCC1)N1CCN(S(=O)(=O)c2ccccc2)CC1	3.7
C#CCOCCOCCOCCNc1nc(N2CCN(C(=O)[C@H](CCCCN)n3cc(CN)nn3)CC2)nc(N2CCN(C(=O)[C@H](CCC(=O)O)n3cc([C@@H](N)CCCCN)nn3)CC2)n1	5.8
Oc1c(Cl)cc(CN2CCOCC2)c2cccnc12	2.2
Nc1ccc2oc(=O)c3ccccc3c2c1	-1.9
COC(=O)C1=C(C)N(c2ccccc2)C(=S)NC1c1ccccc1C(F)(F)F (stereo not given)	-5.0
O=S(=O)(c1ccccc1)n1c(CN2CCOCC2)nc2ccccc21	0.7
COC(=O)[C@]12C[C@H](CC(=O)NCc3ccc(C)o3)C(=O)N(Cc3ccco3)C1=C[C@H](C1CCCC1)O[C@@H]2C	8.2
C#CCOCCOCCOCCNc1nc(N2CCN(C(=O)[C@H]([C@@H](C)O)n3cc(CCCCN)nn3)CC2)nc(N2CCN(C(=O)[C@H]([C@@H](C)CC)n3cc(CCCN=C(N)N)nn3)CC2)n1	12.2*
CC(C)C[C@H]1CNC(=S)N1CC1CCCN1C[C@H](CC(C)C)N1C[C@H](Cc2ccccc2)N(CC2CCCCCC2)C1=S (stereo not given in full)	-4.0
